In the library only some 9.2% were active in any assay of this set; here they are far more common.
FLuc counter: inhibits or activates purified firefly luciferase, miR-21 counter-screen. AID 588342. purified FLuc, Km substrates, luminescence inhibition. Potency, µM (highest dose often 57.5 µM), without a hit: at the top dose activity change, negative = inhibition, most hits filed as inhibitors. P08659. 6.9% of 360,000 active;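 note: plate controls were vehicle for no effect and reference inhibitor for full effect; nearly all actives have a fitted effect of over 55% in size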
Target sequence (P08659 whole entry, looked up): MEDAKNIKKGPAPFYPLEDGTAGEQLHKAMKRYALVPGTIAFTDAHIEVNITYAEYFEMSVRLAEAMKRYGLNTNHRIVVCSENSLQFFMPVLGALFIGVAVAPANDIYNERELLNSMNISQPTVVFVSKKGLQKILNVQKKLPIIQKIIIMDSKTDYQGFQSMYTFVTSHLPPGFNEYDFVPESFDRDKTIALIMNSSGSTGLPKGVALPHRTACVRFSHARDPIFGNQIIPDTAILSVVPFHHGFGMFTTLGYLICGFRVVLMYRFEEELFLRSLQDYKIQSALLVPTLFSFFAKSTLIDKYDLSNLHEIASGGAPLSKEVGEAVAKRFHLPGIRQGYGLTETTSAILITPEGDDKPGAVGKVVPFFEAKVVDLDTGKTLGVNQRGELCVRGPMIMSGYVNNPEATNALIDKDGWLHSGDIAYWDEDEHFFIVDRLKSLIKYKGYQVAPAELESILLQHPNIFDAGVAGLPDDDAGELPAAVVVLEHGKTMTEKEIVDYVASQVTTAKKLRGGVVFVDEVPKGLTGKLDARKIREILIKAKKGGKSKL
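Purified P. pyralis luciferase, 10 nM final, with Km-level 10 uM D-luciferin and 10 uM ATP in 50 mM Tris acetate pH 7.5, 10 mM Mg acetate, 0.01% Tween-20, 0.05% BSA; 6-point qHTS titration about 60 µM downward; luminescence read.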
NPC1 prom act: NPC1 promoter activation | Huh7 NPC1 promoter luciferase reporter, 24 h | Potency, µM (top dose mostly 9.22 µM), for inactives: at the highest dose activation, hits mostly activators | 2.4% of 320,000 active | AID 485313; note: % of control where 0% means no effect; nearly all actives have a fitted effect of over 60% in size
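Stable NPC1-promoter luciferase Huh7 line; cpd (DMSO) 24 h, 37 °C, 5% CO2; Amplite luciferase reagent 10 min RT; luminescence readout. qHTS format.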
ELG1 repair inh: inhibitors of ELG1-dependent DNA repair in HEK293T cells; HEK293T ELG1-luciferase reporter, luminescence, 16 h; DNA damage induced by 5-fluorouridine; Potency, µM (titrated, usually from 46.1 µM), for the others: top-dose activity change, negative = inhibition, hits mostly inhibitors; 2.3% of 330,000 active; note: % is set by controls: 0 for no effect and ±100 for the full control effect; nearly all actives have a fitted effect of over 55% in size
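DMSO vehicle served as the neutral condition. Each well held 2,000 cells given 5-fluorouridine plus compound; after 16 hr at 37 °C/5% CO2, ONE-Glo was added and luciferase measured 30 min later.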
Rab9 prom act: activates the Rab9 promoter | Potency, µM (titrated, usually from 9.22 µM), for inactives: top-dose activation, negative = inhibition, most hits filed as activators | AID 485297 | Huh7 Rab9 promoter-luciferase reporter, luminescence, 24 h | 2.8% of 320,000 active; note: % of control where 0% means no effect; nearly all actives have a fitted effect of over 60% in size
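Cells were plated at 1500 per well in reduced-serum medium with 10% FBS and left 2 h. Compound in DMSO was then added for 24 h at 37 °C. Reporter signal was read by luminescence after 10 min with luciferase detection reagent.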
ELG1 genotoxic: inducers of genotoxicity in HEK293T ELG1-luciferase cells. HEK293T ELG1-luciferase reporter, luminescence, 16 h. Potency, µM (doses to about 46 µM), for inactives: at the highest dose activity change, positive = activation, actives largely listed as activators. 1.3% of 330,000 active. AID 504466; note: % of control where 0% means no effect; nearly all actives have a fitted effect of over 60% in size
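DMSO vehicle served as control against compound-treated ELG1-luciferase HEK293T cells; exposure lasted 16 hr at 37 °C and 5% CO2, followed by ONE-Glo luminescence detection after 30 min.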
SMN2 splice enh: SMN2 splice variant enhancement. HEK293 SMN2-luciferase splicing reporter, luminescence, 30-36 h. Potency, µM (titrated, usually from 46.1 µM), inactives show at the top dose activity change, positive = activation, actives largely listed as activators. 2.8% of 210,000 active. AID 1458; note: % of control where 0% means no effect; nearly all actives have a fitted effect of over 55% in size
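qHTS luciferase splicing reporter: luminescence rises when SMN2 exon 7 is included in transfected HEK293 cells. Compound exposure lasted 30-36 h at 37C, with 4.5 mM final sodium butyrate as control, followed by a ONE-Glo read.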
Active calls of the source: *; ? = inconclusive; . = no result given; [ ] = another dose, or the depositor's remark. Calls come from the whole dose curve; as a rule, active = well fitted curve in the direction sought with a large enough effect; inconclusive = small, poorly fitted or top-dose-only effect, or another doubt; inactive = no such curve, though single readings can be large; an effect the other way counts as inactive or inconclusive. Potency is the fitted concentration of half-maximal effect.

SMILES | FLuc counter | NPC1 prom act | ELG1 repair inh | Rab9 prom act | ELG1 genotoxic | SMN2 splice enh
c1ccc(-c2nnc(NC3=NCCC3)o2)cc1 | 6µM* | ? | ? | 0.35µM* | 1.8µM* | 8.9µM*
Cc1ccc(C(=O)NCc2cccnc2)o1 | 1% | 2% | 7% | 4% | 1% | .
CCC(C)NS(=O)(=O)c1ccc(N2CCCCS2(=O)=O)cc1 (centres undefined) | -2% | . | . | . | . | .
CC1CCc2sc(C(=O)Nc3ccc(C(N)=O)cc3)cc2C1 (centres undefined) | 2.4µM* | ? | ? | 25% | ? | .
COc1cc(NC(=O)Cn2cnc(S(=O)(=O)N3CCC(C)CC3)c2)cc(OC)c1OC | 3% | -7% | 0% | -6% | 1% | .
O=S(=O)(c1ccc(NC(=S)N2CCN(c3ccccc3F)CC2)cc1)N1CCOCC1 | 4% | -1% | 23µM* | -9% | -21% | -60%
Cc1cc(C(=O)CN2C(=O)C(=O)N(Cc3ccccc3)C2=O)c(C)n1-c1ccc2c(c1)OCCO2 | -11% | -2% | -1% | 1% | -5% | -28%
COc1cc(C(O)CO)ccc1OS(=O)(=O)O (centres undefined) | 13% | 0%[46.1 µM] | 20% | -6%[46.1 µM] | 0% | ?
CCc1ccc(NCc2cc3cc4c(cc3n(CC(=O)Nc3ccc(Cl)cc3)c2=O)OCO4)cc1 | -3% | . | . | . | . | .
COc1ccc(-c2cc(C(=O)N3CCc4ccccc4C3)no2)cc1 | 17µM* | 1% | 7% | -4% | 24% | 2%
Cc1ccc2nc(-c3ccsc3)c(Nc3ccccc3C)n2c1 | 4% | . | . | . | . | 20%
CC(=O)N1CCC[C@@]2(CCN(C(=O)Nc3cccc(C#N)c3)C2)C1 | . | . | . | . | . | -11%
N/C(=N\OC(=O)COc1ccccc1Cl)c1ccccn1 | 4.8µM* | 3.2µM* | ? | 2.5µM* | 9.2µM* | 13µM*
COC(=O)c1sccc1NC(=O)Nc1ccc(C)c(C)c1 | 0.48µM* | 2% | ? | ? | 2.3µM* | .
COc1ccccc1OCCC(=O)Nc1nc(C)cs1 | 1% | -4% | 7% | 1% | 2% | .
CN(C)CCCNc1oc(-c2ccc(Cl)cc2)nc1C#N | -11% | 3% | ? | -4% | 1% | 9%
c1ccc(C2=Nc3ccccc3SC2c2nc3ccccc3[nH]2)cc1 (centres undefined) | 17µM* | . | . | . | . | ?
CCn1c(=O)c2cc(C(=O)N3CCN(C)CC3)sc2c2ccccc21 | 1% | -1% | ? | -2% | -5% | -1%
c1ccc(Nc2nc(-c3ccncc3)cs2)cc1 | ? | 0% | ? | 4% | 15% | ?
COc1ccc(-c2nc3c(c4c2C[C@H](c2ccccc2)OC4)CN(C(=O)N[C@@H](C)c2ccccc2)CC3)c(C)c1 | . | . | . | . | . | 3%[9.22 µM]
COCCNC(=O)c1cc(-c2ccccc2OC)on1 | 21µM* | 9% | ? | ? | ? | 36%
CCOC(=O)c1ccc(NC(=O)c2cccc(S(=O)(=O)N3c4ccccc4CC3C)c2)s1 (centres undefined) | 3% | -10% | 21µM* | -9% | -13% | -48%
Cc1nc(Cl)sc1C(=O)Nc1ccccc1Cl | -16% | 0% | 1% | -1% | 3% | .
CCc1ccc(C(=O)OCC(=O)N(CCOC)c2c(N)n(Cc3ccccc3)c(=O)[nH]c2=O)cc1 | 3% | 2% | 1% | 2% | 7% | .
COc1ccc2c(c1OC)C(=O)N(c1ccc(F)cc1)C2 | 8.5µM* | 2µM* | ? | 1.3µM* | ? | .
SMILES | FLuc counter | NPC1 prom act | ELG1 repair inh | Rab9 prom act | ELG1 genotoxic | SMN2 splice enh
Clc1ccc(Oc2cnc3ccccc3n2)cc1 | ? | 20% | ? | 8% | -6% | 0%
CC(=O)c1c(OC(=O)c2ccc(C)cc2)c2ccccc2n1C | 5% | 1% | ? | 6% | -40% | 29%
C/C(=N\Nc1nc2ccc(Cl)cc2o1)c1ccccc1 | 17µM* | 25% | ? | ? | 4% | .
CC(C)(C)c1ccc(OCC(=O)Nc2ccncc2)c(Br)c1 | 21µM* | -2% | -12% | -1% | 1% | .
CC(=O)c1c(C)[nH]c(C(=O)OCc2cccc(Cl)c2)c1C | ? | 7% | -16% | 14% | 22% | -22%
Cc1ccc(NC(=O)C(=O)NN=C2CCCC2)cc1C | 13µM* | 19% | -5% | ? | 7% | .
O=C(CCC(=O)n1ncc2ccccc21)N1CCCCC1 | ? | 1% | ? | 3% | 0% | .
O=S(=O)(Nc1ccc(-c2ccc(N3CCOCC3)nn2)cc1)c1ccc(Cl)c(Cl)c1 | 24µM* | -4% | -20% | 1% | -5% | .
O=C(Nc1ccc(F)c(Cl)c1)c1ccc2c(=O)n3c(nc2c1)CCCCC3 | 6.7µM* | 3.2µM* | ? | 1.8µM* | -9% | .
COC(=O)c1noc(-c2ccc(C)cc2)n1 | 11µM* | -1% | ? | -5% | 2% | 14%
Cc1ccc(CNC(=O)Cn2ncc3c([nH]c4ccc(C)cc43)c2=O)cc1 | -6% | . | . | . | . | .
CSC1=NSC2=NC(=O)/C(=C\c3ccc(OC(=O)c4ccco4)cc3)C(=N)N12 | 19µM* | 3.5µM* | ? | 1.6µM* | ? | .
CCOc1ccc2nc(N3CCN(C(=O)CS(=O)(=O)c4ccc(F)cc4)CC3)sc2c1 | 3µM* | . | . | . | . | .
CC(=O)Nc1ccc(OCC(O)Cn2c(C)nc3ccccc32)cc1 (centres undefined) | 0% | 14% | 13% | -5% | -6% | -48%
COc1ccc(CNC(=O)CN2C(=O)NC(C)(c3cccc4ccccc34)C2=O)cc1OC (centres undefined) | 0% | -2% | -29% | 0% | -6% | .
COc1cc2nc(/C=C/c3cc(OC)c(OC)c(OC)c3)sc2cc1SC | 2% | -26% | 12µM* | -19% | -6% | -24%
NC(=S)N/N=C/c1ccc(-c2ccc(Cl)c(Cl)c2)o1 | ? | 0% | ? | 16% | 3% | 4%
Cc1cccc2c1cnn2C(=O)Nc1ccccc1Cl | 1.7µM* | ? | ? | ? | ? | .
O=C(CSc1nnc(-c2ccccc2)o1)NC1CC1 | -13% | 13% | ? | 0% | 11% | .
COc1cccc(NC(=O)CN(C)C(=O)c2cc(C)on2)c1 | 2% | -1% | 0% | -1% | 0% | .
O=C(NCC(c1ccc2c(c1)OCO2)N1CCOCC1)c1cccc(Cl)c1 (centres undefined) | -8% | . | . | . | . | .
Cc1cc(C(=O)COC(=O)c2cccnc2Cl)c(C)n1CC1CCCO1 (centres undefined) | 0.24µM* | ? | ? | ? | 0.52µM* | 11%
